# In the supplement of paper PMC3334620:
# The full ranking holds about 33,000 sequences; the median of “E-score (-0.5 to 0.5)” is about -0.041, and the highest 2% start at about 0.37. Many of the other results were omitted from the sample, so the highest values are more common in it than they were.
# Target: T1, Ecm22 (UniProt Q05958)
# T1 sequence: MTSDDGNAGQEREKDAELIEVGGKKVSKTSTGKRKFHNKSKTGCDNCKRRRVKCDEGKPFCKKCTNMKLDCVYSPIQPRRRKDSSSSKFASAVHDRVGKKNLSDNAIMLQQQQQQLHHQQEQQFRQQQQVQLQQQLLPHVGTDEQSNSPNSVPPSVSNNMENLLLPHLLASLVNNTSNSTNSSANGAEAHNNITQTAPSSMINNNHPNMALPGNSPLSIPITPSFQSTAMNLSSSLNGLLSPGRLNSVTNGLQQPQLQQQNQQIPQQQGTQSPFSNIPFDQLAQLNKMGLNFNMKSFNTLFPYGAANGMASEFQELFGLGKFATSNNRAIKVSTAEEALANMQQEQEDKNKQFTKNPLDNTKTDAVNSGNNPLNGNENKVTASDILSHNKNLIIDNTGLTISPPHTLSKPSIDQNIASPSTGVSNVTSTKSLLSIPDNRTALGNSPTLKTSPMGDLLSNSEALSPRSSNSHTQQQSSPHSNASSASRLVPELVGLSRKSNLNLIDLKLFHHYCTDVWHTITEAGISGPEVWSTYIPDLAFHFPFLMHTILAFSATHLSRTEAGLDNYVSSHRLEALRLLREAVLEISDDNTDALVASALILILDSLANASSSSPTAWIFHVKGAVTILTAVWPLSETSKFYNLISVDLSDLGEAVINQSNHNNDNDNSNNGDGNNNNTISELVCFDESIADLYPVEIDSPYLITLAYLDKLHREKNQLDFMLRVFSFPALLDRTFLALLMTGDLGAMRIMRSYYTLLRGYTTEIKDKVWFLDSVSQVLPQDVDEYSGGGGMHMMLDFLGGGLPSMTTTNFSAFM
# Experiment: PBM E-score (8-mer binding enrichment) (E-score (-0.5 to 0.5)); higher = stronger / more preferred TF binding
# Conditions: protein concentration: 200 nM; construct: GST-full length
# Description: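 Universal 'all 10-mer' protein binding microarrays (Agilent AMADID 015681) probed with GST-tagged S. cerevisiae TFs (full-length or DBD) made by in vitro transcription/translation (PURExpress), about 100-200 nM. Bound TF was detected with fluorescent anti-GST. Each ungapped 8-mer (which stands for itself and its reverse complement) is scored by the PBM enrichment score (E-score), a modified Wilcoxon-Mann-Whitney statistic from -0.5 to +0.5, computed with the Universal PBM Analysis Suite. Scale: above 0.35 generally sequence-specific binding.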
row,Sequence,PBM E-score
1,ACTAAACC,-0.00061
2,ACGTATCG,0.192
3,CTTGTGGC,-0.239
4,TACGACGA,0.469
5,GGCTCCTA,-0.159
6,TACGATGA,0.438
7,CGTTTACA,0.405
8,GAGTCGGA,0.0868
9,CTTGCCGA,-0.0634
10,CACGATGC,0.136
11,ACGATCAG,0.224
12,AGCGACGA,0.195
13,ATCTACGA,0.304
14,GCAGGACA,-0.0743
15,GCGGGGAC,-0.152
16,CTTACGGA,0.0416
17,GGTTTAGA,-0.179
18,CTCGCTGA,-0.0623
19,AACGAGAG,0.433
20,ATCAGGTC,0.113
21,AGATCCGG,-0.0497
22,CACGACAA,0.09
23,CGATGGAA,0.0222
24,ACCGGGCG,0.0784
25,GCTGCGAA,0.0942

row,Sequence,PBM E-score
1,GACTCGTA,0.455
2,ACCGTTTC,0.187
3,CACCCCAG,-0.0849
4,CCCGTATA,0.471
5,CTCGCTCA,0.358
6,AAACGGTC,0.293
7,GCGTAAGA,0.074
8,ACTGTACG,0.42
9,GCTGCTAC,0.124
10,CAATCGTA,0.389
11,ATCGTAGG,0.144
12,CGAGTATC,0.246
13,AATAAGGC,-0.225
14,AGCTCGTC,0.0121
15,CCTTTCAA,-0.203
16,CATATCCA,-0.0799
17,CAGCGAGA,0.0257
18,AGGTATAT,-0.117
19,GCGAACAC,0.0536
20,GGTCCACC,-0.214
21,CGCTCACC,0.112
22,ATACGAGA,0.484
23,ACAAACGG,0.226
24,ACACAGTA,-0.0309
25,CCCTTCTC,-0.218

row,Sequence,PBM E-score
1,AGGAAACG,0.281
2,CACGGCGA,0.0797
3,GGGTACGA,0.491
4,CTCTCGTA,0.457
5,CTACGAAA,0.302
6,TGTAAACA,-0.0145
7,CTACGATA,0.311
8,ACGATCTA,0.22
9,CTCTCGAA,-0.0852
10,ACGAAATC,0.285
11,CATATACA,0.0321
12,CCTATACG,0.465
13,ATACGTAA,0.278
14,TCTGCTCA,-0.168
15,GCTAGCCC,-0.379
16,AACTGCAA,-0.138
17,CCGACGGC,0.129
18,CGCATACC,0.16
19,CATACGAA,0.451
20,AGACGACC,0.0158
21,ATCCGTGC,-0.0378
22,CACGTAGA,-0.0914
23,CGGCGACG,0.0233
24,GAATCGTA,0.38
25,ACTGTGAG,-0.105

row,Sequence,PBM E-score
1,GAAATCTC,0.129
2,ACTTTCCA,-0.205
3,GGGGACTA,-0.242
4,CACGTTCC,0.201
5,ATACGAAC,0.474
6,GATCGTTA,0.211
7,CATACGCA,0.216
8,CATGGCGC,-0.137
9,AACGTATC,0.127
10,CGCAAGCC,0.0725
11,TCCAGCGA,-0.115
12,CATCGTCC,0.0413
13,GGGGACCA,-0.259
14,GGAACAGA,-0.378
15,ACCAGCTA,-0.0229
16,CCTCGGAC,0.246
17,AGGACCCT,-0.235
18,ACCCCGAC,-0.0233
19,CTGTGCCA,-0.185
20,AATCTCGG,0.129
21,GCCCGTAC,0.396
22,AGAGACGC,0.0019
23,ACACGAAA,0.224
24,ATCGTACA,0.465
25,CACTCGAA,0.0641

row,Sequence,PBM E-score
1,GGGAACCC,0.0178
2,TCATACAA,-0.115
3,CTATTCGA,0.0817
4,ACCCTACG,-0.142
5,AGTAGTCG,0.238
6,AGGACGTG,-0.194
7,ACCCGTAC,0.374
8,AGGAGCTG,-0.288
9,GCACGAGA,0.127
10,GAACGACC,0.451
11,GCATACGC,0.199
12,ACGAGAGA,0.353
13,AATAAACG,0.41
14,CTCGTAAC,0.428
15,TCCTTAAA,-0.1
16,AAGGTACC,-0.0364
17,ATAGACAT,-0.0449
18,AGCAGGGC,-0.0233
19,CGTACTGA,0.32
20,AGTCGTGA,0.0257
21,CTGTATAA,0.0431
22,ATGCGAGA,0.302
23,AAGCGGTA,0.145
24,AGATAGGG,-0.127
25,ATAAGCCC,-0.136

row,Sequence,PBM E-score
1,CGTACAGC,0.427
2,GGAGCGAC,0.339
3,GTTCGTAA,0.427
4,TAATCGTA,0.418
5,GCTCGTAC,0.486
6,TAGAACTA,-0.0234
7,AGACGAGA,0.166
8,GTACGGGA,0.419
9,AGACGATC,-0.0754
10,ACGACCTC,0.337
11,GCAGGGCA,-0.18
12,ACACGGTA,0.108
13,ATTGACTC,-0.0667
14,ACCGTTCC,0.434
15,TCCCTAAA,-0.00662
16,GACGCCTA,-0.221
17,CGTTACGC,0.256
18,CGAGTACC,0.21
19,TTACGGAA,0.266
20,GACGAATC,0.106
21,AGAGGGAC,-0.0884
22,AGGTGCTG,-0.371
23,ACGTTTAA,0.365
24,ATTGCGCG,0.148
25,ACGCCAGG,0.0457

row,Sequence,PBM E-score
1,AGACGATA,0.143
2,ATACGGGA,0.389
3,ATAAATTA,0.326
4,CTGTCGAA,-0.00303
5,AAGGAACC,0.0815
6,CATTCGTA,0.407
7,GTCCGTCA,-0.131
8,GCCTCGTA,0.481
9,ATCGTTAC,0.264
10,ACCGTGCG,0.161
11,CCGATACG,0.326
12,CCAAGCCC,-0.117
13,CATAGGAC,-0.091
14,ATTCGTAA,0.405
15,GGTTCGGA,-0.1
16,CCCTGGAC,-0.193
17,TAGAGCCA,-0.288
18,CGTTTGGA,0.366
19,ACACGATC,0.0695
20,CACGATGA,0.19
21,AGGTTAGA,-0.186
22,GACACCCA,-0.171
23,ATTAAACA,-0.163
24,ACGACAAC,0.366
